“And” between values parts separate entries of the source, which are not always exact repeats. Identical values can stand only once. The panel holds about 83,000 compounds, 20% with a hit somewhere; the sample as a whole holds those more often.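 Treatment: one concentration, 48 hours, 96-well format. Scoring: percent growth, with anything below 10 considered active.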 Unmarked numbers belong to inactive results. The source made the active and inactive calls.
Assays:
Assay in all cases: NCI-60 one-dose screen, 48 h (100 = growth as untreated, 0 = no growth, -100 = all killed)
Settings in all cases: 10 µM unless noted
DU-145 prostate = test system: DU-145 prostate
K-562 leukemia = test system: K-562 leukemia
MALME-3M melanoma = test system: MALME-3M melanoma
MDA-MB-231 breast = test system: MDA-MB-231 breast
RXF 393 renal = test system: RXF 393 renal
SF-268 CNS = test system: SF-268 CNS
SF-295 CNS = test system: SF-295 CNS
SF-539 CNS = test system: SF-539 CNS
UACC-257 melanoma = test system: UACC-257 melanoma
M14 melanoma = test system: M14 melanoma

Structure (SMILES)	growth (DU-145 prostate)	growth (K-562 leukemia)	growth (MALME-3M melanoma)	growth (MDA-MB-231 breast)	growth (RXF 393 renal)	growth (SF-268 CNS)	growth (SF-295 CNS)	growth (SF-539 CNS)	growth (UACC-257 melanoma)	growth (M14 melanoma)
Clc1ccc2c(NCCN3CCN(c4ccnc(N5CCCC5)n4)CC3)ccnc2c1	58.1%	0.171% (active)	-43.3% (active)	4.01% (active)	-59.2% (active)	33%	52.9%	-63.1% (active)	-62% (active)	-55.7% (active)
CONC1=Nc2cc(NC(N)=NCc3ccccc3)c(N(C)C3CCCCC3)cc2OC1	72.6%	23.6%	78.6%	25.5%	41.2%	68.1%	83.3%	75.9%	89.5%	78.1%
C=C(C)[C@@H]1CC[C@]2(C(=O)N3CCN(C)CC3)CC[C@]3(C)[C@H](CC[C@@H]4[C@@]5(C)CC(CCCNC(C)=O)(CCCNC(C)=O)[C@H](OC(C)=O)C(C)(C)[C@@H]5CC[C@]43C)[C@@H]12	108%	81.1%	98%	108%	109%	98.9%	99.4%	101%	109%	104%
COCCn1cc(-c2nc(-c3cn(CCOC)c4ncccc34)cs2)c2ccccc21	97.1%	119%	88.6%	49%	76.1%	83.3%	91.4%	79.4%	88%	99.9%
CC(=O)c1nn(-c2ccccc2)/c(=N/N=Cc2cn(-c3ccccc3)nc2-c2cc3ccccc3oc2=O)s1	107%	98.5%	104%	82.6%	111%	104%	103%	99.6%	108%	97.4%
CCN(CC)CCCN1C(=O)c2c(c(C)c3c(oc4cc(OC)ccc43)c2C)C1=O	112%	-31.5% (active)	85.3%	96%	73%	101%	100%	95.5%	114%	108%
Cn1c(=O)c2c(nc(Nc3cc(=O)[nH]c(=O)[nH]3)n2Cc2ccccc2)n(C)c1=O	2.17% (active)	87.5%	103%	99.7%	81.7%	24.9%	101%	94.2%	47.3%	91.8%
COC1=CC(c2ccc[nH]2)=N/C1=C\c1[nH]c(C)c(C(=O)Oc2ccccc2)c1C	9.64% (active)	8.48% (active)	-79.6% (active)	-69.2% (active)	-9.71% (active)	14.9%	-74.9% (active)	-74.6% (active)	-54.9% (active)	-59.2% (active)
COc1nc2ccc(C)cc2cc1/C=[N+](\[O-])c1ccccc1	95.5%	33.6%	94%	78%	101%	86.2%	90.3%	89.8%	95.7%	86.8%
O=C(N=Nc1c(O)[nH]c2ccccc12)Nc1ccc(Br)cc1	93.3%	79%	86.1%	110%	82.4%	86.2%	93%	83.6%	115%	89.8%
CC[C@]1(O)CC2CN(CCc3c([nH]c4ccccc34)C(C(=O)OC)(c3cc4c(cc3OC)N(C=O)[C@H]3[C@@](O)(C(=O)OC)[C@H](OC(C)=O)[C@]5(CC)[C@@H]6C[C@@H]6CN6CC[C@]43[C@@H]65)C2)C1 (stereo partly specified)	-41.4% (active)	27.5%	34.2%	-27.5% (active)	32.9%	15.3%	-4.56% (active)	0.385% (active)	53.2%	-31.6% (active)
CC[C@H](C)[C@H](NC(=O)[C@@H](N)CCC(N)=O)C(=O)N[C@@H](Cc1ccc(O)cc1)C(=O)N[C@@H](CCCCN)C(=O)N[C@@H](CCCCN)C(=O)N[C@@H](Cc1ccc(O)cc1)C(=O)N[C@@H](CCCNC(=N)N)C(=O)N[C@H](C(=O)N[C@@H](Cc1c[nH]c2ccccc12)C(=O)N[C@@H](Cc1ccc(O)cc1)C(=O)N[C@@H](CCCNC(=N)N)C(=O)N[C@@H](CCCCN)C(=O)N[C@@H](C)C(=O)N[C@@H](Cc1c[nH]c2ccccc12)C(=O)N[C@@H](CCCCN)C(=O)N[C@H](C(=O)N[C@@H](CC(C)C)C(=O)NCC(=O)N[C@@H](CCCCN)C(=O)N[C@H](C(N)=O)C(C)C)C(C)C)[C@@H](C)O	6.03% (active)	5.04% (active)	-30.6% (active)	-29.7% (active)	11.4%	-29.8% (active)	34.6%	-40.7% (active)	66.2%	-11.8% (active)
C/C=C(\C)C(=O)N[C@H]1CC[C@]2(C)C3CC[C@@]4(C)C(CC[C@@H]4C(C)N(C)C)C3CCC2[C@H]1OC(C)=O (stereo partly specified)	4.99% (active)	18%	-68.6% (active)	-32.3% (active)	-61.5% (active)	-84.6% (active)	-66.9% (active)	-95.7% (active)	-51.3% (active)	-64.1% (active)
O=C1CCCCN1CCCCC#Cc1cccc(C#Cc2cccnc2)c1	109%	26.9%	249%	65.3%		83.2%	79.9%	91.8%	84.4%	105%
Cc1ccc(/C=C(\C#N)c2cc3ccccc3[nH]2)cc1	73.1%	13.8%	67.7%	35.9%	82.8%	68.1%	68.2%	57.7%	72.4%	31.5%
CC(C)=CCc1cc(O)c(O)c2oc3cc(O)cc(O)c3c(=O)c12	55.8%	67%	91.3%	55.5%	84.6%	49.7%	77.9%	64.8%	98.2%	63.9%
CC[C@H](C)[C@H](NC(=O)[C@H](CCCCN)NC(=O)[C@H](CCCCN)NC(=O)[C@@H](NC(=O)[C@@H](NC(=O)[C@@H](N)Cc1cnc[nH]1)[C@@H](C)CC)[C@@H](C)CC)C(=O)N[C@@H](CCCNC(=N)N)C(=O)N[C@H](C(=O)N[C@@H](Cc1c[nH]c2ccccc12)C(=O)N[C@@H](Cc1ccc(O)cc1)C(=O)N[C@@H](CCCNC(=N)N)C(=O)N[C@@H](CCCCN)C(=O)N[C@@H](C)C(=O)N[C@@H](Cc1c[nH]c2ccccc12)C(=O)N[C@@H](Cc1cnc[nH]1)C(=O)N[C@H](C(=O)N[C@@H](CC(C)C)C(=O)NCC(=O)N[C@@H](CCCCN)C(=O)N[C@H](C(N)=O)C(C)C)C(C)C)[C@@H](C)O	30.7%	67.9%	4.7% (active)	10.9%	23.4%	-12.7% (active)	24.5%	-12.2% (active)	67.8%	-12% (active)
O=C1c2cc3c(cc2-c2c1c1ccc(Cl)cc1c(=O)n2CCCn1ccnc1)OCO3	-42.2% (active)	1.87% (active)	-24.6% (active)	46.4%	-36.7% (active)	8.11% (active)	-10.1% (active)	-50.3% (active)	-3.1% (active)	-28.6% (active)
C=CCNC(=O)Cc1c(-c2ccc(OC)cc2)oc2c(OC)c3c(c(OC)c12)OCO3	104%	102%	106%	91.1%	90.8%	96.2%	106%	103%	105%	101%
CC(C)(C)CC(N)=O	111%	116%	102%		103%	105%	92.5%	95.3%	95%	92%
Cc1ccc(NC(=O)N/C(N)=N/c2nc(=O)c3ccccc3s2)cc1	108%	57%	93.9%	86%	99%	102%	101%	95.5%	103%	92.4%
CC1=CC=C(NC(=O)/C=C/c2ccccc2)CC1Nc1nccc(-c2cccnc2)n1 (stereo unspecified)	30.9%	10.2%	45.2%	51.5%	0.475% (active)	54%	44.1%	14%	8.14% (active)	23.7%
COc1c(NC=O)c2c(c([N+](=O)[O-])c1OC)C(=O)OC2	130% and 119%	125% and 102%		104% and 89.8%	113% and 105%	112% and 105%	109% and 96.4%	120% and 87.3%	97.4% and 111%	104% and 100%
CC(=O)N1N=C(c2ccc(Nc3nc(Nc4ccc(F)cc4)nc(Nc4ccc(Cl)cc4)n3)cc2)CC1c1ccc(N(C)C)cc1 (stereo unspecified)	5.71% (active)	23.8%	62.7%	51%		68.8%	1.56% (active)	67.9%	46.8%	41.4%
